PubChem BioAssay AID1159580 (chemical genetic matrix, 2015)
In all, about 5,500 compounds went through this assay and about 2,000 (36%) were called active. Inconclusive results (about 18%) are left out. No stated cut-off is given here; in the data, active means normalized growth mostly below about 0.91 (no sharp cut-off); inconclusive means no clear call, values can overlap the other calls; inactive means mostly above about 0.92. The list shows a part of the results.

Experiment: chemical genetic growth profiling, strain panel (AID 1159580);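 further: tested at 20 µM; growth read once vehicle control cultures reached saturation at 30 °C; 1 = growth at the plate median or of vehicle wells; lower values mean less growth of the strain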
Settings: growth OD

Measured: normalized growth

CCOC(=O)NC1=C(C2CC2)C(=O)C(NC(=O)OCC)=C(C2CC2)C1=O
inactive: S. cerevisiae deletion strains, locus YAL013W, strain DEP1, active compounds read low 0.97 | S. cerevisiae deletion strains, locus YBR021W, strain FUR4, active compounds read low 0.961 | S. cerevisiae deletion strains, locus YBR229C, strain ROT2, active compounds read low 1 | S. cerevisiae deletion strains, locus YCL029C, strain bik1, active compounds read low 0.993 | S. cerevisiae deletion strains, locus YDL035C, strain GPR1, active compounds read low 1 | S. cerevisiae deletion strains, locus YDL074C, strain BRE1, active compounds read low 1.04 | S. cerevisiae deletion strains, locus YDL101C, strain DUN1, active compounds read low 1 | S. cerevisiae deletion strains, locus YDL134C, strain PPH21, active compounds read low 1 | S. cerevisiae deletion strains, locus YDL185W, strain tfp1, active compounds read low 0.98 | S. cerevisiae deletion strains, locus YDL192W, strain arf1, active compounds read low 0.991 | S. cerevisiae deletion strains, locus YDR101C, strain arx1, active compounds read low 0.993 | S. cerevisiae deletion strains, locus YDR150W, strain NUM1, active compounds read low 0.99 | S. cerevisiae deletion strains, locus YDR162C, strain NBP2, active compounds read low 1.01 | S. cerevisiae deletion strains, locus YDR318W, strain mcm21, active compounds read low 0.99 | S. cerevisiae deletion strains, locus YDR388W, active compounds read low 0.995 | S. cerevisiae deletion strains, locus YDR502C, strain sam2, active compounds read low 0.996 | S. cerevisiae deletion strains, locus YEL061C, strain CIN8, active compounds read low 0.995 | S. cerevisiae deletion strains, locus YER110C, active compounds read low 0.98 | S. cerevisiae deletion strains, locus YER155C, strain BEM2, active compounds read low 0.994 | S. cerevisiae deletion strains, locus YER167W, strain BCK2, active compounds read low 0.98 | S. cerevisiae deletion strains, locus YGL078C, strain dbp3, active compounds read low 0.983 | S. cerevisiae deletion strains, locus YGL086W, strain mad1, active compounds read low 0.982 | S. cerevisiae deletion strains, locus YGL248W, strain PDE1, active compounds read low 1 | S. cerevisiae deletion strains, locus YGR078C, strain PAC10, active compounds read low 1.01 | S. cerevisiae deletion strains, locus YGR135W, strain pre9, active compounds read low 1 | S. cerevisiae deletion strains, locus YGR229C, strain SMI1, active compounds read low 1.04 | S. cerevisiae deletion strains, locus YGR252W, strain gcn5, active compounds read low 1.02 | S. cerevisiae deletion strains, locus YHR030C, strain SLT2, active compounds read low 0.986 | S. cerevisiae deletion strains, locus YHR079C, strain IRE1 (second series), active compounds read low 0.99 | S. cerevisiae deletion strains, locus YHR094C, strain hxt1, active compounds read low 0.976 | S. cerevisiae deletion strains, locus YHR129C, strain ARP1, active compounds read low 0.999 | S. cerevisiae deletion strains, locus YHR200W, strain rpn10, active compounds read low 0.992 | S. cerevisiae deletion strains, locus YIL066C, strain RNR3, active compounds read low 1 | S. cerevisiae deletion strains, locus YIL073C, strain SPO22, active compounds read low 0.9 | S. cerevisiae deletion strains, locus YIL125W, strain kgd1, active compounds read low 0.988 | S. cerevisiae deletion strains, locus YIR030C, strain dcg1, active compounds read low 0.995 | S. cerevisiae deletion strains, locus YJL095W, strain BCK1, active compounds read low 1.05 | S. cerevisiae deletion strains, locus YJL134W, strain LCB3, active compounds read low 0.993 | S. cerevisiae deletion strains, locus YJL168C, strain set2, active compounds read low 0.993 | S. cerevisiae deletion strains, locus YJL187C, strain SWE1 (second series), active compounds read low 0.988 | S. cerevisiae deletion strains, locus YJR043C, strain POL32, active compounds read low 0.997 | S. cerevisiae deletion strains, locus YJR075W, strain HOC1, active compounds read low 0.999 | S. cerevisiae deletion strains, locus YKL009W, strain mrt4, active compounds read low 0.973 | S. cerevisiae deletion strains, locus YKL068W, active compounds read low 0.98 | S. cerevisiae deletion strains, locus YKL085W, strain MDH1 (second series), active compounds read low 0.984 | S. cerevisiae deletion strains, locus YKL085W, strain MDH1, active compounds read low 0.984 | S. cerevisiae deletion strains, locus YKL190W, strain CNB1, active compounds read low 0.994 | S. cerevisiae deletion strains, locus YKR001C, strain vps1, active compounds read low 0.989 | S. cerevisiae deletion strains, locus YLR039C, strain RIC1, active compounds read low 0.96 | S. cerevisiae deletion strains, locus YLR058C, strain SHM2, active compounds read low 0.984 | S. cerevisiae deletion strains, locus YLR102C, strain apc9, active compounds read low 0.992 | S. cerevisiae deletion strains, locus YLR262C, strain YPT6, active compounds read low 1.01 | S. cerevisiae deletion strains, locus YLR268W, strain sec22, active compounds read low 1.01 | S. cerevisiae deletion strains, locus YLR330W, strain CHS5, active compounds read low 0.989 | S. cerevisiae deletion strains, locus YLR342W, strain FKS1 (second series), active compounds read low 0.976 | S. cerevisiae deletion strains, locus YLR371W, strain rom2, active compounds read low 0.976 | S. cerevisiae deletion strains, locus YLR418C, strain cdc73, active compounds read low 1.03 | S. cerevisiae deletion strains, locus YML016C, strain PPZ1, active compounds read low 0.99 | S. cerevisiae deletion strains, locus YML032C, strain rad52, active compounds read low 0.985 | S. cerevisiae deletion strains, locus YML124C, strain tub3, active compounds read low 0.988 | S. cerevisiae deletion strains, locus YMR078C, strain ctf18, active compounds read low 0.993 | S. cerevisiae deletion strains, locus YMR223W, strain ubp8, active compounds read low 0.979 | S. cerevisiae deletion strains, locus YMR263W, strain SAP30, active compounds read low 1.01 | S. cerevisiae deletion strains, locus YMR307W, strain GAS1, active compounds read low 0.999 | S. cerevisiae deletion strains, locus YNL067W, strain RPL9B, active compounds read low 1.03 | S. cerevisiae deletion strains, locus YNL128W, strain TEP1, active compounds read low 1.01 | S. cerevisiae deletion strains, locus YNL153C, strain GIM3, active compounds read low 1.01 | S. cerevisiae deletion strains, locus YNL233W, strain BNI4, active compounds read low 1.01 | S. cerevisiae deletion strains, locus YNL250W, strain rad50, active compounds read low 0.981 | S. cerevisiae deletion strains, locus YNL271C, strain bni1, active compounds read low 0.984 | S. cerevisiae deletion strains, locus YNL298W, strain CLA4, active compounds read low 0.985 | S. cerevisiae deletion strains, locus YNL307C, strain MCK1, active compounds read low 0.985 | S. cerevisiae deletion strains, locus YNL322C, strain KRE1, active compounds read low 0.998 | S. cerevisiae deletion strains, locus YNR052C, strain pop2, active compounds read low 0.98 | S. cerevisiae deletion strains, locus YOL006C, strain TOP1, active compounds read low 1.1 | S. cerevisiae deletion strains, locus YOL012C, strain htz1 1.15 | S. cerevisiae deletion strains, locus YOL147C, strain pex11, active compounds read low 0.986 | S. cerevisiae deletion strains, locus YOR061W, strain CKA2, active compounds read low 1 | S. cerevisiae deletion strains, locus YOR069W, strain VPS5, active compounds read low 0.995 | S. cerevisiae deletion strains, locus YOR136W, strain idh2, active compounds read low 0.983 | S. cerevisiae deletion strains, locus YOR144C, strain elg1, active compounds read low 1 | S. cerevisiae deletion strains, locus YOR184W, strain ser1, active compounds read low 0.974 | S. cerevisiae deletion strains, locus YOR316C, strain cot1, active compounds read low 0.985 | S. cerevisiae deletion strains, locus YPL055C, strain LGE1, active compounds read low 1.04 | S. cerevisiae deletion strains, locus YPL241C, strain CIN2, active compounds read low 0.999 | S. cerevisiae deletion strains, locus YPR119W, strain clb2, active compounds read low 0.988 | S. cerevisiae deletion strains, locus YPR141C, strain kar3, active compounds read low 0.984 | S. cerevisiae deletion strains, locus YPR163C, strain tif3, active compounds read low 0.988 | S. cerevisiae deletion strains, locus YPR167C, strain met16, active compounds read low 1 | S. cerevisiae deletion strains, strain wtn01, active compounds read low 0.995 | S. cerevisiae strains, strain wild type, active compounds read low 0.995
